Screens deposited in PubChem by The Scripps Research Institute Molecular Screening Center.
Only some compounds are listed: those with a hit (about 5.7% of all), similar ones and a draw of the others.
DAX1 inh-1: DAX1 (NR0B1) inhibition, primary screen | HEK293T StAR-luciferase reporter, SF-1/DAX-1 repression relief | inhibition, % at 6.8 µM | 1.1% of 370,000 active | AID 652010;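 active means inhibition above the mean over all tested compounds plus 3 SD, cut at about 3.6% in these data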;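 further: higher inhibition means more luminescence from relief of DAX-1 repression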
ssDAF12 agonist: S. stercoralis DAF-12 activation, primary screen; 1% of 370,000 active; activation, % at 6.8 µM; HEK293 ssDAF-12/GRIP1 lit1-tk-luc reporter, luminescence; % of 3 µM dafachronic acid response;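 active means activation above the mean over all tested compounds plus 3 SD, cut at about 0.9% in these data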
hgDAF12 agonist: hgDAF-12 agonism, primary luciferase screen | HEK293 GAL4-hgDAF12 UAS-luciferase reporter, agonist luminescence; normalized to butyrate control | AID 687014 | activation, % at 6.8 µM | 1.8% of 370,000 active;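 active means activation above a cutoff set at the mean of all screened compounds plus 3 SD, cut at about 10% in these data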
DAX1 inh-2: NR0B1 (DAX1) inhibition; P51843; HEK293 Gal4-DAX1 luciferase reporter, luminescence; inhibition, % at 6.75 µM; 0.99% of 340,000 active; AID 504766;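 active means inhibition above the mean over all tested compounds plus 3 SD, cut at about 4.2% in these data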;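 further: inhibition shows as a rise in luminescence from relieved DAX1 repression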
Target sequence (P51843 207-470 limits assumed): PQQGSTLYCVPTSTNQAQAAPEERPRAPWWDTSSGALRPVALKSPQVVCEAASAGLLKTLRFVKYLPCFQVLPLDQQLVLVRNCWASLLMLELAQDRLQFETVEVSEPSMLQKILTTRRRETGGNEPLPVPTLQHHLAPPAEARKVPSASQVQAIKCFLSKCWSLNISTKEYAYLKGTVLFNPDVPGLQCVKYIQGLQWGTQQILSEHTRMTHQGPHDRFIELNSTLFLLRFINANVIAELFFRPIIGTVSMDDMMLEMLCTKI
AHR act: human AHR activation. P35869. AHR-responsive luciferase reporter cells, luminescence. activation, % at 5 µM. 2.5% of 320,000 active; in the data active means activation above about 47%
hcDAF-12 act: H. contortus DAF-12 activation, primary screen; HEK293 hcDAF-12 lit1-tk-luc reporter, luminescence; 0% DMSO, 100% Δ7-dafachronic acid; activation, % at 6.8 µM; 1.4% of 370,000 active; AID 652067;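 active means activation above the mean of all tested compounds plus 3 SD, cut at about 5.5% in these data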
Hits are given with their value; - = inactive; . = no result shown.

SMILES	DAX1 inh-1	ssDAF12 agonist	hgDAF12 agonist	DAX1 inh-2	AHR act	hcDAF-12 act
COc1ccc(S(=O)(=O)Nc2cccc3c2O[C@H](CN(C)S(=O)(=O)c2cn(C)cn2)[C@@H](C)CN([C@H](C)CO)C3=O)cc1	-	-	-	-	-	-
Cc1ccc2oc(-c3cccc(NC(=O)C4CCCO4)c3)nc2c1 (configuration not stated)	-	-	-	-	72	-
Cn1c(SCc2nc(-c3ccc(Cl)cc3)no2)nnc1-c1ccccc1	-	-	-	-	-	-
Cc1cccc(-n2c(=S)[nH]c3c(oc4ccccc43)c2=O)c1	-	-	-	-	62.3	-
Cc1ccc(S(=O)(=O)NNC(=O)c2sccc2-n2cccc2)cc1	-	-	-	-	-	-
OC[C@@H]1CN(Cc2ccccc2)C[C@H](n2cnc3c(N4CCCC4)ncnc32)O1	-	-	-	.	.	-
Cc1nc(=S)n(-c2ccccc2)[nH]1	-	-	-	-	-	-
Cc1ccc2c(c1)cc(C(=O)N1CCN(c3ccccn3)CC1)n2C	-	-	-	-	-	-
O=S(=O)(O)c1cccc(N=Nc2c(O)ccc3ccccc23)c1	-	-	-	-	-	-
COc1cccc(C(=O)N(Cc2nc(-c3cccc(C)c3)no2)C(C)C)c1OC	-	-	-	-	-	-
CCOC(=O)c1c(C)[nH]c(C2=NNC(=Nc3ccccc3OC)SC2)c1C	-	-	-	-	-	6.0
Cc1ccc(OC(=O)c2sc(Cl)nc2C)cc1C	-	-	-	4.3	-	-
O=C1CN(C(=O)c2ccc(Br)o2)C(c2ccc(F)cc2)c2cc(Cl)ccc2N1 (configuration not stated)	-	-	-	-	-	-
Cc1ccsc1/C=N\NC(=O)c1cc(C(C)(C)C)[nH]n1	-	-	11	-	-	-
CC(=O)Nc1ccc(C)c([N+](=O)[O-])c1	-	-	-	-	-	-
Cc1cc2ncc(C(=O)N=CN(C)C)cn2n1	-	-	-	-	-	-
CSc1nc(/C=C2\C=Nc3ccccc32)c(O)n1C	-	0.9	-	-	51	6.4
N#CC1=C(N)SC(N)=C(C#N)C1c1ccnc2ccccc12	-	-	-	-	-	-
CCOP(=O)(OCC)C(NC(=O)c1ccc(OC)cc1)c1ccccc1 (configuration not stated)	-	-	-	4.3	-	-
COc1cccc(NC(=O)c2cc([N+](=O)[O-])ccc2NC(=O)CNCC2CCCO2)c1 (configuration not stated)	-	-	-	-	48	-
O=C(O)c1ccc(O)cc1O	-	-	-	-	-	-
c1ccc(-n2ncc3c2ncn2nnnc32)cc1	-	-	-	-	-	-
N#Cc1ccccc1OCC(=O)OCC(=O)NC1CCCCC1	-	-	-	-	.	-
CCCc1cc(=O)[nH]c(SCCN2C(=O)c3ccccc3C2=O)n1	-	-	-	5.5	-	-
CCC1CCCCN1c1ccc([N+](=O)[O-])cc1/C=N/NC(=O)Cn1c2ccccc2c(=O)c2ccccc21 (configuration not stated)	-	-	-	6.0	-	-
SMILES	DAX1 inh-1	ssDAF12 agonist	hgDAF12 agonist	DAX1 inh-2	AHR act	hcDAF-12 act
O=C(CC(Nc1ccccc1Cl)C(=O)OCC(=O)c1cccs1)c1ccccc1 (configuration not stated)	-	-	-	-	-	-
Cc1ccc(Nc2nc(-c3ccncc3)nc3ccccc23)cc1	-	-	-	.	-	-
CCO[C@@H]1OC(C(N)=O)=C[C@H](C2CCCCC2)[C@H]1CCCO	-	-	-	4.3	-	-
CCCOc1ccc(-c2cc(C(=O)NCC3CCCO3)c3ccccc3n2)cc1 (configuration not stated)	-	-	-	-	51	-
CC(=O)C1=C(c2ccccc2)N(C(C)=O)n2c(C)nnc2S1	-	-	-	-	51	-
O=C(Cn1cnc2c(oc3ccccc32)c1=O)N1CCCc2ccccc21	-	-	-	-	-	-
COc1ccc([N+](=O)[O-])cc1NC(=O)CSc1ncccn1	-	-	-	.	-	-
NC(=O)C1(NC(=O)[C@@H]2CC3(CC(c4cccc(NC(=O)[C@@H]5CCC(=O)N5)c4)=NO3)CN2C(=O)c2ccccc2)CC1 (some centres not stated)	-	-	-	-	-	-
C/C(=C\C(=O)c1ccccc1)Nc1ccc2c(c1)OCO2	-	-	-	-	47	-
CC(=O)Nc1sc(N/N=C\c2ccccc2Cl)nc1-c1cccs1	-	-	-	-	59	-
COC(=O)c1sc(NC(=O)COc2ccccc2C)nc1C	-	-	-	-	-	-
O=S1(=O)CCOCC(CO)N1Cc1cccc(Br)c1 (configuration not stated)	-	-	-	.	.	-
CC12CN3CCN(CC(C3)/C1=N\NC(=O)Nc1cccc(Cl)c1)C2	-	-	-	.	-	-
Fc1ccc(NC(=S)Nc2cccc3ccccc23)cc1F	-	-	-	-	73.7	-
COc1ccc(C2CC(c3ccc4ccccc4c3)=NN2C(=O)CNC2CCCCC2)cc1 (configuration not stated)	-	-	-	-	-	-
CCn1c(CNC(=O)Cc2ccc(OC)cc2)nnc1SCC(=O)NC1CCCCC1	-	1.0	-	-	-	-
CC1=CCC(C(=O)O)C(C(=O)Nc2nc3ccc(S(C)(=O)=O)cc3s2)C1 (configuration not stated)	-	-	-	-	-	-
CNc1nc(-c2ccc3c(c2)CCN3C(=O)c2cccc(F)c2)cs1	-	-	11	-	-	-
Clc1cc(Cl)c2nc(N3CCOCC3)sc2c1	-	-	-	4.8	-	-
CCCCCCCCN1C(=O)[C@@H](CC(=O)N2CCCCC2)C[C@@]2(C(=O)OC)C1=C[C@H](COCc1ccccc1)O[C@@H]2C	-	-	-	.	.	5.8
CC(C)c1ccc(N=C2N=C(N)c3ccccc32)cc1	-	-	-	-	48	-
Cc1ccc2nsnc2c1NC(=O)c1cccnc1Cl	-	10.3	-	-	-	-
C=CCN(CC=C)CC(O)CN(c1cc([N+](=O)[O-])ccc1OC)S(=O)(=O)c1ccccc1 (configuration not stated)	3.8	-	-	-	-	-
Cc1cc(NS(=O)(=O)c2ccc(NC(=O)/C=C/c3ccccc3)cc2)nc(C)n1	-	-	-	-	-	-
Cc1ccc(-c2csc(NC(=O)CSc3nc4ccccc4c(=O)n3CCCN(C)C)n2)cc1	-	-	13	-	-	-
SMILES	DAX1 inh-1	ssDAF12 agonist	hgDAF12 agonist	DAX1 inh-2	AHR act	hcDAF-12 act
CCOC(=O)C1=NN(c2cccc(Cl)c2)C2=NC(C)=C(C(=O)OC)C(c3cccs3)N12 (configuration not stated)	-	-	-	5.6	-	-
Cc1cc(C)cc(NC2=C(N)C(=O)c3ccccc3C2=O)c1	.	.	.	-	54.7	.
Cn1nnnc1Sc1ncnc2scc(-c3ccccc3)c12	-	-	-	-	-	-
O=c1c(-c2ccc(Cl)cc2)c[nH]n1-c1ccccc1	-	-	-	-	-	-
O=C(C(=O)N1CCN(c2ccccc2)CC1)c1c[nH]c2ccccc12	-	-	-	-	-	-
CCCCCCn1cc(CN2CC(N3CCN(C4CCN(C)CC4)CC3)CS2(=O)=O)nn1 (configuration not stated)	4.4	-	-	.	.	-
